High-throughput results as filed in PubChem BioAssay.
Hits are enriched below; roughly 21% of the tested compounds scored in any of these assays.
Shiga toxin inh: A qHTS for Small Molecule Inhibitors of Shiga Toxin. inhibition, % at 38.7 µM. AID 2315, 2010. actives 9.2% (n = 290,000). Vero cells, Shiga toxin protein synthesis inhibition reporter; in the data active means inhibition mostly above about 28%, no sharp cut-off; inactive means mostly below about 43%; further: 0% is about no effect
CHX counter: Cycloheximide Counterscreen for Small Molecule Inhibitors of Shiga Toxin; cell reporter, cycloheximide protein synthesis inhibition counterscreen; max response, %; actives 12% (n = 300,000); AID 2314, 2010; in the data active means max response mostly above about 13%, no sharp cut-off; inactive means mostly below about 14%; further: read at 38.3 µM for the half of the compounds with a filed dose; 0% is about no effect
Pf growth 96h: Primary qHTS for delayed death inhibitors of the malarial parasite plastid, 96 hour incubation | Potency, µM (highest dose often 28.7 µM), inactives show at the top dose activity change, negative = inhibition, actives largely listed as inhibitors | AID 504834, 2011 | actives 6.9% (n = 320,000) | P. falciparum luciferase reporter growth, 96 h; further: potency means the concentration at half of the fitted maximal effect; on the % scale 0 is the no-effect control and ±100 the full control effect
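Plates of compound plus infected erythrocytes (2% hematocrit, 0.05% parasitemia final) incubate 96 hours, 37 C, 5% CO2. Detection reagent added; reduced luminescence from the parasites' luciferase reporter flags inhibition.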
HCMV inh: qHTS Assay for inhibitors of the human cytomegalovirus (HCMV); actives 4.5% (n = 410,000); activity change, negative = inhibition, % at 57.5 µM; HFF cells, HCMV-luciferase reporter, 72 h; hits give low values; in the data active means activity change below about -60%; inconclusive means no clear call, values can overlap the other calls; inactive means above about -39%; further: on the % scale 0 is the no-effect control and ±100 the full control effect
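Cell-based, HFFs, 1000 cells/well, 16 h 37C; cpds in DMSO + HCMV-luc, MOI 1 PFU/cell; 72 h 37C; OneGlo luminescence after 5 min RT; norm. to buffer vs Salinomycin 10uM.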
Pf growth 48h: Primary qHTS for delayed death inhibitors of the malarial parasite plastid, 48 hour incubation | actives 5.9% (n = 310,000) | P. falciparum luciferase growth in erythrocytes, 48 h | AID 504832, 2011 | Potency, µM (titrated, usually from 28.7 µM), without a hit: at the top dose activity change, negative = inhibition, usual class: inhibitors; further: potency means the concentration at half of the fitted maximal effect; on the % scale 0 is the no-effect control and ±100 the full control effect
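Erythrocytes infected with P. falciparum carrying an integrated firefly luciferase reporter (2% hematocrit, 0.1% parasitemia final) were exposed to compounds in RPMI 1640 with 0.5% Albumax at 37 C, 5% CO2. Growth inhibition was scored as reduced luminescence.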
HCV inhibitor: qHTS Assay for Inhibitors of Hepatitis C Virus (HCV). Potency, µM (top dose mostly 41.8 µM), without a hit: at the highest dose activity change, negative = inhibition, actives largely listed as inhibitors. actives 3.4% (n = 340,000). Huh7.5.1 HCVcc-Cre infection, luciferase reporter, 44 h. AID 651820, 2012; further: potency means the concentration at half of the fitted maximal effect; on the % scale 0 is the no-effect control and ±100 the full control effect
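Seed cells (1,000/well) for 4 h; treat with compound and infect with HCVcc-Cre, moi about 0.5. Incubate 44 h, then detect luciferase activity.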
* = called active by the depositor; ? = inconclusive; · = no result shown; ! = not confirmed by another sample. Unless noted, the call rests on the fitted dose curve; in most records, active means well fitted inhibition curve with a large enough effect; inconclusive means small, poorly fitted or top-dose-only effect, or another doubt; inactive means no such curve, though single readings can be large or run the other way.

SMILES | Shiga toxin inh | CHX counter | Pf growth 96h | HCMV inh | Pf growth 48h | HCV inhibitor
CN(CC(=O)Nc1ccccc1C(F)(F)F)C(=O)C1CC1 | · | · | 16% | -13 | 3% | 18%
Cn1cc(CNC(=O)c2cc(COc3ccc4c(c3)CCCC4)on2)cn1 | 16 | 23* | ? | -4 | -2% | -22%
O=C(Nc1ccc2c(c1)OCO2)c1cnc2n(c1=O)CCS2 | 49* | 29* | 7% | 188 | 105% | 10%
Cc1ccc(NS(=O)(=O)c2cc(NC(=O)c3cc4c(s3)CCCC4)ccc2C)c(C)c1 | 22 | -2 | 10µM* | ? | ? | ?
O=C(O)c1ccc(COc2ccc(CO)cc2Cl)cc1 | 72* | 29* | 13% | 124 | 76% | 2%
Clc1ccc(COc2ccccc2-c2ccnc3ncnn23)cc1 | 77* | 39* | 42% | 78 | 346% | -5%
CC(C)c1ccc(Nc2nc(NCc3ccco3)nc(N3CCOCC3)n2)cc1 | -11 | 2 | 33% | 15 | 13µM* | 10µM*
O=C1CN(/N=C/c2ccc([N+](=O)[O-])o2)C(=O)N1 | -14 | -3 | 4.1µM* | -15 | 13µM* | 25µM*
Cc1ccc(-c2c(C)sc3ncn(CC(=O)N4CCOCC4)c(=O)c23)cc1C | -5 | -3 | -3% | -12 | ? | 1%
COc1ccccc1C(=O)NCCC(=O)Nc1cccc(S(=O)(=O)N2CCCC2)c1 | · | · | ? | ? | 3.3µM* | -28%
CC(C)c1ccc(Nc2cc(C(=O)NCCCN(C)Cc3ccccc3)c3ccccc3n2)cc1 | · | · | · | 9 | · | ·
Cc1noc(C)c1C(c1ccccc1)S(=O)(=O)c1ccccc1 (stereo unspecified) | 2 | -4 | -6% | 1 | 10% | 5%
Cc1ccc(C(=O)OCC(=O)c2c[nH]c3ccccc23)cc1NC(=O)c1ccco1 | 45 | 19* | ? | -33 | -15% | ?
COCCn1c(N)c(N(Cc2ccccc2)C(=O)C2=COCCO2)c(=O)[nH]c1=O | -5 | -1 | -14% | · | 110% | 24%
COc1cc(CNc2cccc3c2S(=O)(=O)N([C@H](C)c2ccccc2)C[C@@H](COCc2ccccc2)O3)cc(OC)c1OC | · | · | · | -7 | · | ·
CC[n+]1c(C)n(C)c2cc(S(=O)(=O)N(C)C)ccc21 | -14 | -3 | 66% | -4 | 0% | 8%
O=C(CNC(=O)c1ccc(Br)cc1)NCc1cccnc1 | -14 | -6 | 23% | -5 | 25% | 2%
Cc1ccc(-n2nc(C(=O)N3CCN(c4ccccc4)CC3)c(=O)n(C)c2=O)cc1 | · | · | · | 16 | · | ·
Cc1cn(-c2ccc(Br)cc2)[nH]c1=O | 64* | 39* | · | 33 | 60% | 5%
CCOC(=O)c1c(-c2ccc(C)o2)csc1NC(=O)CN1CCN(CC)CC1 | -13 | -1 | -12% | -8 | 8% | ?
CSc1ccccc1NC(=O)c1cnc2scc(C)n2c1=O | 28* | 25* | 10% | 47 | 11% | -9%
Cn1c2c(c(=O)n(C)c1=O)C(c1cccc(O)c1)CC(=O)N2 (stereo unspecified) | · | · | · | 7 | · | ·
O=C(O)c1ccc2c(c1)N(Cc1cccc(F)c1)C(=O)CS2 | 15 | -1 | 22% | -100* | · | 14%
COc1ccccc1CNC(=O)CN1C(=O)COc2ccc(S(=O)(=O)Nc3ccccc3)cc21 | · | · | · | -19 | · | ·
CC(=O)c1ccc(NC(=O)CN(C)S(=O)(=O)c2cnc[nH]2)cc1 | · | · | · | -4 | · | ·
SMILES | Shiga toxin inh | CHX counter | Pf growth 96h | HCMV inh | Pf growth 48h | HCV inhibitor
Cn1c(CSc2ccccc2)c(C#N)c2ccccc21 | 81* | 43* | 13% | 18 | 3% | -7%
Cc1cc2c3c(c1)C1(C(=O)N3C(C)(C)CC2C)C(C#N)=C(N)Oc2n[nH]c(C)c21 (stereo unspecified) | -4 | -1 | · | -27 | 12µM* | -22%
CCN(CC)C(=O)CSc1nc2ncccc2[nH]1 | 11 | -2 | 12µM* | 5 | 36% | 35%
CC(=O)NCc1ccc(C(=O)CCl)s1 | 22 | 5 | ? | -16 | 4.1µM* | ?
Cn1cncc1C#Cc1c(C=O)[nH]c2ccccc12 | · | · | 5.2µM* | 37 | 8.3µM* | -10%
CN(c1ccc2c(-c3ccccn3)noc2n1)c1ccc(F)cc1F | · | · | · | 120 | · | ·
COc1ccc(COC(=O)c2[nH]c3c(c2C)C(=O)CC(c2ccc(OC)c(OC)c2)C3)cc1 (stereo unspecified) | · | · | · | 31 | · | ·
O=C(CCn1c(=O)c2ccccc2n(Cc2ccc(F)cc2Cl)c1=O)NCc1ccc2c(c1)OCO2 | · | · | · | -38 | · | ·
O=C1c2ccccc2NC2(CCCC2)N1O | 53* | 16* | -90% | -7 | · | 2%
CC(C(=O)NC1=NCCS1)(C(F)(F)F)C(F)(F)F | 10 | -4 | · | -17 | -2% | 13%
COc1ccc(N(CC(=O)N2CCN(c3cccc(C)c3C)CC2)S(=O)(=O)c2c(C)noc2C)cc1 | -1 | -3 | 13µM* | -65*! | 8.3µM* | ?
c1ccc(CSc2ncnc3c2ncn3C2CCCCO2)cc1 (stereo unspecified) | · | · | · | 70 | · | -14%
COc1ccc(/C=C(\C#N)C(=O)NCc2ccccc2)cc1 | 87* | 34* | ? | 6 | 49% | 10%
CCS(=O)(=O)N1Cc2ccccc2CC1C(=O)Nc1ccc(C)cc1 (stereo unspecified) | 49 | 13 | · | 16 | 18% | 0%
COc1ccc(OC)c(N(CC(=O)Nc2ccccc2F)S(=O)(=O)c2ccccc2)c1 | · | · | · | ? | · | -5%
Cc1ccc(-c2nc(-c3cc4cccc(OCc5ccccc5F)c4oc3=O)no2)cc1 | · | · | · | -22 | · | ·
Cc1ccc(S(=O)(=O)N2CCN(C(=O)NCc3ccc(F)cc3)CC2)c(C)c1 | 25 | -2 | 0% | -71* | -29% | -22%
COc1ccc(NC(=O)c2ccccc2)c([N+](=O)[O-])c1 | 74* | 32* | 211% | -16 | 172% | ?
CN(C)c1ccc(C(CNS(=O)(=O)c2ccc3ccccc3c2)c2c[nH]c3ccccc23)cc1 (stereo unspecified) | 27 | 23* | 26% | 69 | 7% | 5%
O=C(CCCN1C(=O)/C(=C/c2ccccc2)SC1=S)N1CCOCC1 | 4 | 11 | 3% | -97* | ? | -7%
CC1C(=O)C(C)C(c2cc(Br)ccc2O)NC1c1cc(Br)ccc1O (stereo unspecified) | · | · | · | 12 | · | -24%
O=C(CSC1CCc2ccccc21)NN=Cc1ccco1 (stereo unspecified) | · | · | · | 16 | · | ·
